Assay results from the supplement of paper PMC7184167.
Where a name gives a salt, the structure may show the parent alone.

test system: replication-induced senescent mouse newborn dermal fibroblasts (NBF); test: relative cell viability of senescent cells (fraction); higher = less killing of senescent cells; details: 1 µM; 3 days
Experimental: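 Replication-induced senescent newborn mouse skin fibroblasts (NBFs) in 24-well plates were treated with a Selleck FDA-approved drug library at 1 µM for 3 days.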

Compared with `CCC[C@H](NC(=O)[C@@H]1[C@H]2CCC[C@H]2CN1C(=O)[C@@H](NC(=O)[C@@H](NC(=O)c1cnccn1)C1CCCCC1)C(C)(C)C)C(=O)C(=O)NC1CC1` [Telaprevir (VX-950)], `CN(C)CCC(c1ccc(Cl)cc1)c1ccccn1` (stereo not given) [Chlorpheniramine Maleate] is lower in relative cell viability: 0.411 for the first, 0.208 for the second.

Going from `O=C1[C@H](CC[C@H](O)c2ccc(F)cc2)[C@@H](c2ccc(O)cc2)N1c1ccc(F)cc1` [Ezetimibe] to `CN/C(=N\CCSCc1nc[nH]c1C)NC#N` [Cimetidine], the relative cell viability rises from 0.901 to 1.01.

With `O=S(=O)(O)CCS` [Mesna] the relative cell viability was 1.04.
